TCR act: Activators of T cell receptors: qHTS campaign. primary human leukocytes, anti-CD3, IL-2 HTRF, 48 h. Potency, µM (top dose mostly 9.22 µM), hits mostly activators. 330,000 tested, under 10 active. AID 504894, 2011
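Using a-CD3 beads without co-stimulation, primary human leukocytes were exposed to compounds for 48 hr. An HTRF IL-2 kit measured the cytokine, with europium-to-d2 energy transfer producing emission at 665nm upon 320nm excitation.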
uPA surface inh: qHTS for Inhibitors of Cell Surface uPA Generation. Potency, µM (titrated, usually from 38.3 µM), hits mostly inhibitors. hit rate 0.31% among 330,000. cell surface uPA generation assay, qHTS; active = well fitted inhibition curve with a large enough effect; inconclusive = small, poorly fitted or top-dose-only effect; inactive = no such curve, though single readings can be large or run the other way; tested in mouse RAW 264.7 cells; also: nearly all actives have a fitted effect of over 55% in size
ClpP mod: qHTS Assay for Activators of ClpP; ATP-dependent Clp protease proteolytic subunit (Bacillus subtilis (strain 168)), P80244; purified B. subtilis ClpP, FRET peptide cleavage, 20 min; Potency, µM (top dose mostly 57.5 µM); hit rate 1.9% among 340,000; active = well fitted falling curve with a large enough effect; inconclusive = small, poorly fitted or top-dose-only effect; inactive = no such curve, though single readings can be large or run the other way; also: the source files actives as falling curves though it sought activators and does not explain the sign; nearly all actives have a fitted effect of over 65% in size
Target sequence (P80244 whole entry, looked up): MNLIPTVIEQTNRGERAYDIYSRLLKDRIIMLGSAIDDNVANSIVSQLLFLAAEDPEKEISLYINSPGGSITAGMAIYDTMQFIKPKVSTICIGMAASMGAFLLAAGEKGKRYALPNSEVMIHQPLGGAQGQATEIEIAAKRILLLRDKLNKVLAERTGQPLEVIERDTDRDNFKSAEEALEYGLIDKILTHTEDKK
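Purified B. subtilis ClpP, 10 microg/mL final in Tris/HCl pH8 with KCl, BSA, glycerol and Tween-20, cleaved an Abz/nitrotyrosine-quenched decapeptide. Fluorescence (ex 320, em 430) was read at 0 and 20 min at room temperature. Delta was normalized to 5.8 microM ADEP and DMSO/no-enzyme controls.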
Sfp PPTase inh: qHTS Assay for Inhibitors of Bacillus subtilis Sfp phosphopantetheinyl transferase (PPTase) | Biochemical Sfp PPTase activity, qHTS | Potency, µM, hits mostly inhibitors | AID 1490, 2009 | hit rate 3.5% among 310,000;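 also: the enzyme is Sfp with the accession as filed and its product quenches rhodamine fluorescence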
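Fluorescence-quenching assay with 15 nM Sfp, 5 uM rhodamine-CoA and 12.5 uM BHQ-2-labelled ybbR peptide in pH 7.6 Hepes/MgCl2 buffer. Enzyme was pre-incubated with compound for 15 min at room temperature. Rate was taken from the 30-min fluorescence change (525/598 nm).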
A number is an active result; . = inactive; ? = inconclusive; / = not tested or not shown. Only some compounds are listed: those with a hit (about 4.2% of all), similar ones and a draw of the others. Unless noted, calls follow the shape of the dose curve; as a rule, active = well fitted curve in the direction sought with a large enough effect; inconclusive = small, poorly fitted or top-dose-only effect, or another doubt; inactive = no such curve, though single readings can be large; an effect the other way counts as inactive or inconclusive.

SMILES	TCR act	uPA surface inh	ClpP mod	Sfp PPTase inh
CS(=O)(=O)Nc1ccc(C2=NN(S(=O)(=O)c3ccc(F)cc3)C(c3ccco3)C2)cc1 (stereo not drawn)	.	?	.	50µM
COc1ccc(Oc2nc(-c3ccccn3)ncc2OC)cc1	/	.	/	.
Cc1ccc(-c2csc(N3CCN(c4cc5c(cc4Cl)nc(-c4ccncc4)n5CCN4CCCCC4)CC3)n2)cc1	.	.	.	56µM
C=CCOc1ccccc1/C=c1\sc2nc(=O)c(C)nn2c1=O	.	.	.	?
CCCCCCCCCCCCCCCCCCCCCC(=O)Nc1ccn([C@@H]2O[C@H](CO)[C@@H](O)[C@@H]2O)c(=O)n1	/	/	/	.
O=C1NC[C@@H](CCCCN2C[C@H](Cc3ccc(O)cc3)N(CCc3ccccc3)C(=O)C2=O)N(CC2CCCCC2)C1=O	/	/	.	/
COc1ccc(C(=O)NC(=S)N2CCCc3ccccc32)cc1OC	.	.	/	?
CC(=O)Nc1ccc(-c2cc(-c3ccc(NC(C)=O)cc3)nc(-c3ccc(NC(C)=O)cc3)n2)cc1	.	.	5.62µM	.
COC(=O)c1sccc1-c1ccc(/C=N/OCc2c(Cl)cccc2Cl)o1	.	.	5.01µM	.
Cc1c(Cl)cccc1NC(=O)Cn1c(=O)n(Cc2nc(-c3ccccc3)no2)c(=O)c2cc3c(cc21)OCO3	/	/	.	/
COc1ccc(C(=O)O/N=C(\N)c2ccc(OC)c(OC)c2)c(OC)c1	.	?	.	.
CCn1c(SCC(=O)N/N=C/C=C/c2ccco2)nc2ccccc21	.	.	.	45µM
CCCC(=O)OCCNc1cc(Sc2nccn2C)c2nonc2c1[N+](=O)[O-]	.	.	.	35µM
Cc1ccc(C2C(C(=O)c3cc4ccccc4o3)=C(O)C(=O)N2CCN2CCOCC2)o1 (stereo not drawn)	.	.	.	50.1µM
CC[n+]1c(/C=C(\C)Nc2ccccc2)sc2ccccc21	.	.	.	56µM
Fc1ccc(Nc2ncncc2-c2ccccc2C(F)(F)F)cc1	/	/	/	79µM
COC(=O)c1oc2ccc(OC)cc2c1N	.	/	16µM	.
c1ccc(-c2nn3c(C4CCCCC4)nnc3s2)nc1	.	.	.	.
O=c1nc(N/N=C/c2c[nH]c3ccccc23)cn[nH]1	.	.	/	50µM
CCc1ccc(NC(=O)c2ccc3c(c2)C(=O)N(Cc2ccco2)C3=O)cc1	.	.	.	40µM
N#Cc1c(-c2ccccc2Cl)cc(-c2ccccc2)[nH]c1=S	/	/	/	.
S=c1[nH]nc(-c2ccncc2)n1/N=C/C=C/c1ccco1	.	.	.	45µM
c1ccc(Cn2nnc3c(N4CCc5ccccc5C4)ncnc32)cc1	.	.	?	.
O=C(O)CCCN1C(=O)/C(=C/C=C/c2ccco2)SC1=S	.	.	/	.
CCN1CCN(CCNC(=O)c2ccc3c(c2)N(Cc2ccc(F)cc2)C(=O)/C(=C/c2ccccc2)S3)CC1	.	.	/	50µM
SMILES	TCR act	uPA surface inh	ClpP mod	Sfp PPTase inh
C[C@H](CO)N1C[C@H](C)[C@@H](CN(C)S(=O)(=O)c2cn(C)cn2)Oc2ccc(NC(=O)C3CCCCC3)cc2C1=O	.	.	.	/
C=CCn1c(SCC(=O)NC2CCCCC2)nnc1-c1cccnc1	.	.	.	.
COC(=O)c1cc(C)sc1NC(=O)CSc1ncccn1	.	.	.	?
O=C(CSc1nc2ccccc2s1)Nc1ccc(Cl)c(C(=O)O)c1	.	.	/	22.4µM
COc1ccc(-c2nc(CC(=O)O)cs2)cc1OC	/	/	/	.
COc1cccc(NC(=O)/C=C/c2ccco2)c1	.	.	/	35µM
c1ccc(-c2nnc(-c3c[nH]c4ccccc34)nc2-c2ccccc2)cc1	.	.	.	.
COC(=O)C1=C(C)N(Cc2ccccc2)C(=NCCCCO)N[C@H]1CCc1ccccc1	.	.	.	.
O=C(Nc1ccccc1C(=O)O)c1ncn[nH]1	.	.	28µM	45µM
CC(C)[C@H]1COC(c2cc(Cl)cc(Cl)c2)=N1	/	/	/	.
CCCn1c(SCC(=O)c2cc(C)n(-c3cc(C)on3)c2C)n[nH]c1=O	.	.	.	/
CCn1c(O)c(C=Nc2ccccc2)sc1=S	.	.	/	56µM
C=CCOc1cccc(/C=N/NC(=O)CN2CCCCC2)c1	.	.	.	.
Cn1c(=O)c2c(c3ccccc31)OC(=O)CC2c1cccc(Cl)c1 (stereo not drawn)	/	/	11.2µM	/
CCCCCC(=O)Nc1ccc(S(=O)(=O)Nc2nccnc2OC)cc1	.	.	25µM	.
COc1ccc(OCC(=O)NC(=S)N2CCCc3ccccc32)cc1	.	.	.	56µM
COc1ccccc1/C=N/Nc1nncc2ccccc12	.	.	/	?
COc1ccccc1NS(=O)(=O)c1cc(NC(C)=O)ccc1N1CCCCC1	.	.	/	44.7µM
Cc1cc(O)c(/C=N/Nc2ccc(F)cc2)c(=O)o1	.	.	/	79µM
COc1ccc(CCNC(=O)c2cc(C3CC3)nc3c2cnn3C(C)C)cc1OC	.	.	.	/
CCOc1[nH]c(/N=C/c2ccco2)c(C#N)c1C#N	.	.	.	45µM
COc1cccc(OC)c1OCCNC(C)(C)C	.	.	31.6µM	.
OCC1CCCCN1C(=S)NCc1ccco1 (stereo not drawn)	.	.	.	50µM
COCCNc1ncnc2c1c(-c1ccccc1)cn2-c1cccc(Cl)c1	/	/	.	/
CN(C)c1ccc(/C=C/c2ccnc3ccccc23)c(F)c1	/	/	.	/
CC1CCN(CCCNC(=O)c2coc3nc4ccccc4nc23)CC1	.	.	.	.
COc1ccc(-c2nn3c(-c4cc(-c5ccccc5)n[nH]4)nnc3s2)cc1OC	/	/	.	/

Assay outcomes deposited in PubChem BioAssay by National Center for Advancing Translational Sciences (NCATS).
